# Data reported in PubChem BioAssay (NCATS).
# Records with an inconclusive call do not appear. Where a call stands in place of a potency, no number is given. Values without a mark were called inactive. Active and inactive are the calls of the source. The call rests on the fitted dose curve; in most records, active means well fitted curve in the direction sought with a large enough effect; inconclusive means small, poorly fitted or top-dose-only effect, or another doubt; inactive means no such curve, though single readings can be large; an effect the other way counts as inactive or inconclusive. *1 amine or outer side, *2 acyl side, *3 side chain or, on linkers, in order; H or OH if unused. Where a SMILES comes first, the peptide text is derived from it. Bridges are numbered along the chain shown (N, C = ends). Roman numbers before positions name the chains, in order. [ ]: non-standard residue; d: D form. ξ: configuration not given here. Actinocin(9to1) = Cc1c2oc3c(C)ccc(C(=O)[*:1])c3nc-2c(C(=O)[*:2])c(N)c1=O; ξNMeV = CNC(C(=O)O)C(C)C; ξV = CC(C)C(N)C(=O)O; Sar = CNCC(=O)O
# What was measured:
# [1] = Identifying Small Molecule Inhibitors of Pancreatic Cancer Stem Cells (A2780, Spheroid) (AID 1259357); settings: Potency: A2780 spheroid viability;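 further: compound exposure lasted 48 h before the ATP luminescence read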; further: potency means the concentration at half of the fitted maximal effect
# Description: Progenitor-like cancer cells, often referred to as cancer stem cells (CSC), are believed to be the drivers of therapeutic resistance and rapid recurrence. CSCs are postulated to reside in specific niches characterized by low oxygen tension, limited nutrient supply, and high redox load. Selectively targeting CSC, alone or in combination with cytotoxic agents, as a means to produce durable remissions is an appealing concept. Modeling these cells in in vitro setting is an important step in finding new therapies and/or targets. Multiple reports highlight that forcing cells in culture into 3-dimensionaly architectures (spheroids) re-establishes key progenitor-like transcriptional signatures. Pancreatic cancer is among the diseases with the most dismal outlook which is driven, largely, by recurance following front-line therapies. […] In hopes of deriving new insight into the targeting of these pancreatic CSCs we examined three established pancreatic cancer cell lines in cytotoxicity assays versus a collection of approved and investigational drugs. Importantly, we screened these lines as traditional monolayer (2D) and spheroid (3D) formats to gain an appreciation of agents with differential activity.
# Multicellular tumor spheroids from Panc1, MiaPaCa-2, and the primary low-passage tissue culture line SB.06 were seeded in stem cell media (SCM) in nonadherent 6-well plates coated with hydrogel (Corning Life Sciences, Chelmsford, Mass) and pancreatic spheres generated for 14 days before screening. Cells were seeded into 1536-well solid-bottom white tissue culture treated Greiner Bio One Plates (789173-F) using a MultiDrop Combi (Thermofisher Scientific) dispenser and a small sterile cassette. One column was media alone to be used as a :"no cells" control. The plates were then covered with sterilized stainless steel gasketed lids from Kalypsys. After allowing cells to attach for 4 hours, 23 nL of test compound or control (negative control DMSO and positive control 9.2 uM Bortezomib-final) were added from a 1536-well polypropylene compound source plate to each well using a 1536 head pin tool from Kalypsys. Cells were then incubated for 48 hours at 37C, 95% relative humidity and 5% CO2. After 48 hours, plates were removed from the incubator and 3 uL of CellTiter-Glo (Promega) was added using an Aurora Flying Reagent Dispenser Bioraptor. Plates were incubated at room temperature for 10 minutes prior to reading the luminescence on the Viewlux (PerkinElmer). The relative luciferase units are used to calculate the percent activity using the activity of DMSO in the cells and no cells columns for normalization of no inhibition and full inhibition respectively.
# [2] = Identifying Small Molecule Inhibitors of Pancreatic Cancer Stem Cells (SN12C, Spheroid) (AID 1259360); settings: Potency: SN12C spheroid viability; further: potency means the concentration at half of the fitted maximal effect
# Outline: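 Adherent (2D) versus sphere (3D) formats; spheres generated 14 d in SCM beforehand. Compound transferred by pin tool after 4 h, 48 h incubation, CellTiter-Glo endpoint.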
# [3] = Identifying Small Molecule Inhibitors of Pancreatic Cancer Stem Cells (A278, Adherent) (AID 1259361);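 further: viability read after 48 h compound exposure; nearly all actives have a fitted effect of over 35% in size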
# Outline: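 Monolayer and spheroid cultures are compared. Spheroids form over 14 days in stem cell medium on hydrogel-coated low-attachment plates, then are exposed to compound for 48 h before CellTiter-Glo luminescence.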
# [4] = P-glycoprotein substrates identified in KB-8-5-11 adenocarcinoma cell line, qHTS therapeutic library screen (AID 1346987); further: nearly all actives have a fitted effect of over 65% in size
# Outline: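 Human cervical adenocarcinoma KB-8-5-11 cells, selected in colchicine to over-express P-gp and assayed without it, were exposed for 72 h to titrated compounds. An ATP-based luminescent viability signal gave AC50.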
# [5] = Identifying Small Molecule Inhibitors of Pancreatic Cancer Stem Cells (Panc1, Spheroid) (AID 1259359);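 further: compound exposure lasted 48 h before reading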; further: potency means the concentration at half of the fitted maximal effect
# Outline: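 Luminescent ATP readout (CellTiter-Glo) quantifies surviving cells after a 48 h drug incubation. Normalization uses DMSO wells as no inhibition and media-only wells as full inhibition; bortezomib served as positive control.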
# [6] = Identifying Small Molecule Inhibitors of Pancreatic Cancer Stem Cells (Panc1, Adherent) (AID 1259362); settings: Potency: viability; further: potency means the concentration at half of the fitted maximal effect
# Outline: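 Viability is scored by CellTiter-Glo luminescence 48 h after dosing, expressed as percent activity against vehicle and no-cell references. Spheroid formats rely on cells cultured 14 days in stem cell media beforehand.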
# [7] = P-glycoprotein substrates identified in KB-3-1 adenocarcinoma cell line, qHTS therapeutic library screen (AID 1346986); further: nearly all actives have a fitted effect of over 60% in size
# Outline: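 Viability by CellTiter-Glo after 72 h compound exposure at 37 degree C, 5% CO2. Cytotoxic call: curve class -1.1 to -2.4, maximum response >50%, AC50 < 10 uM, compared across KB-3-1 and P-gp-overexpressing KB-8-5-11.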
structure (smiles),measurement,setting,value
CCCCCCCCCCCCCCCCCCOP(=O)([O-])OC1CC[N+](C)(C)CC1,Potency,[1],inactive
same,Potency,[2],inactive
same,IC50 (viability decrease),[3],8120 nM (active)
same,Potency,[4],inactive
"Cc1c2oc3c(C)ccc(C(=O)N[C@@H]4C(=O)NC(C(C)C)C(=O)N5CCC[C@H]5C(=O)N(C)CC(=O)N(C)C(C(C)C)C(=O)O[C@@H]4C)c3nc-2c(C(=O)N[C@@H]2C(=O)NC(C(C)C)C(=O)N3CCC[C@H]3C(=O)N(C)CC(=O)N(C)C(C(C)C)C(=O)O[C@@H]2C)c(N)c1=O (stereo not given in full) (I: T[ξV]P[Sar][ξNMeV] / II: T[ξV]P[Sar][ξNMeV]; ester I:1-I:C, II:1-II:C; linker I:N-II:N via Actinocin(9to1))",Potency,[5],4.7 nM (active)
same,Potency,[2],4.7 nM (active)
same,Potency,[6],13.2 nM (active)
CC(NC(=O)Cc1cc(F)cc(F)c1)C(=O)NC(C(=O)OC(C)(C)C)c1ccccc1 (stereo not given),IC50 (viability decrease),[3],inactive
same,Potency,[6],inactive
CC1(C)CC[C@]2(C(=O)O)CC[C@]3(C)C(=CCC4[C@@]5(C)CC[C@H](O[C@@H]6O[C@H](C(=O)O)[C@@H](O)[C@H](O)[C@H]6O)C(C)(CO)C5CC[C@]43C)C2C1 (stereo not given in full),Potency,[7],inactive
same,Potency,[4],inactive
Cc1nnc(C(C)C)n1C1CC2CCC(C1)N2CC[C@H](NC(=O)C1CCC(F)(F)CC1)c1ccccc1 (stereo not given in full),Potency,[2],inactive
same,Potency,[4],inactive
Cc1onc(-c2ccccc2)c1C(=O)N[C@@H]1C(=O)N2[C@@H]1SC(C)(C)[C@@H]2C(=O)O,Potency,[7],inactive
same,Potency,[4],inactive
CC(C)(O)/C=C1/C(=O)C(C)(C)C(=O)C(C)(C)C1(O)O[C@@H]1O[C@H](COC(=O)c2cc(O)c(O)c(O)c2)[C@@H](O)[C@H](O)[C@H]1O (stereo not given in full),Potency,[7],inactive
same,Potency,[4],inactive
O=C(/C=C/c1c(C(=O)O)[nH]c2cc(Cl)cc(Cl)c12)Nc1ccccc1,Potency,[7],inactive
CCC1(O)CC2CN(CCc3c([nH]c4ccccc34)[C@@](C(=O)OC)(c3cc4c(cc3OC)N(C=O)[C@H]3[C@](O)(C(=O)OC)[C@H](OC(C)=O)[C@]5(CC)C=CCN6CC[C@]43[C@@H]65)C2)C1 (stereo not given in full),Potency,[2],3320 nM (active)
same,IC50 (viability decrease),[3],418 nM (active)
same,Potency,[6],2.6 nM (active)
COC(=O)C1C(c2ccc(O)cc2)C(C(=O)OC)C1c1ccc(O)cc1 (stereo not given),Potency,[7],inactive
CC(=O)C1CCC2(C)C3=C(CCC12C)C1(C)CCC(=O)C(C)(C)C1CC3 (stereo not given),Potency,[7],inactive
CC[C@@H](C(=O)O)C1CC[C@H](C)C([C@@H](C)[C@H](O)[C@H](C)C(=O)[C@H](CC)C2O[C@]3(C=C[C@@H](O)[C@]4(CC[C@@](C)(C5CC[C@](O)(CC)[C@H](C)O5)O4)O3)[C@H](C)C[C@@H]2C)O1 (stereo not given in full),Potency,[1],33.2 nM (active)
same,Potency,[5],14800 nM (active)
same,Potency,[2],1870 nM (active)
same,IC50 (viability decrease),[3],74.3 nM (active)
same,Potency,[6],7430 nM (active)
C[C@@H]1CCN(C(=O)CC#N)C[C@@H]1N(C)c1ncnc2[nH]ccc12,Potency,[1],inactive
same,Potency,[2],inactive
same,IC50 (viability decrease),[3],inactive
Cn1c(=O)c2nc(/C=C/c3cccc(Cl)c3)n(C)c2n(C)c1=O,Potency,[7],inactive
O=C(O)CC/C=C\CC[C@H]1[C@@H](N2CCCCC2)[C@@H](O)C[C@@H]1OCc1ccc(-c2ccccc2)cc1,Potency,[5],inactive
same,Potency,[2],inactive
same,IC50 (viability decrease),[3],inactive
COC(=O)C1=C(C)NC(C)=C(C(=O)OCCCN2CCC(c3ccccc3)(c3ccccc3)CC2)[C@H]1c1cccc([N+](=O)[O-])c1,Potency,[1],inactive
same,IC50 (viability decrease),[3],26400 nM (active)
CCc1c(CC(N)=O)c2cc(OCCCP(=O)(O)O)ccc2n1Cc1ccccc1,Potency,[7],inactive
CCOc1nc2cccc(C(=O)O)c2n1Cc1ccc(-c2ccccc2-c2noc(=O)[nH]2)cc1,Potency,[7],inactive
same,Potency,[4],inactive
CCC1(Cc2ccc(N)cc2)CCC(=O)NC1=O (stereo not given),Potency,[1],inactive
same,Potency,[2],inactive
same,IC50 (viability decrease),[3],inactive
COc1ccccc1[C@@H]1C2=C(CC(C)(C)CC2=O)Nc2n[nH]c(C(F)(F)F)c21,Potency,[7],inactive
C[C@@H]1CC[C@H]2C(C)(C)[C@H](O)[C@H](O)C[C@]2(C)[C@@]12Cc1c(O)cc3c(c1O2)CNC3=O,Potency,[7],inactive
same,Potency,[4],inactive
O=C(O)CCc1cccc(O[C@@H]2O[C@H](CO)[C@@H](O)[C@H](O)[C@H]2O)c1O,Potency,[7],inactive
same,Potency,[4],inactive
O=c1cc(C2=CC=CC3Sc4ccccc4SC23)oc(N2CCOCC2)c1 (stereo not given),Potency,[2],inactive
same,Potency,[6],inactive
CCCn1cnc2c(NCc3ccccc3)nc(N[C@H](CC)CO)nc21,Potency,[7],inactive
same,Potency,[4],inactive
CNC1CCN(C(Cc2cccc(-c3ccncc3)c2)C(=O)c2sc3c(F)ccc(F)c3c2Cl)CC1 (stereo not given),Potency,[1],inactive
CC1=C2C(=O)O[C@@H](c3ccoc3)[C@]2(C)CCC1,Potency,[7],inactive
same,Potency,[4],inactive
